# Test results taken from PubChem BioAssay (EPA / NIEHS).
# Several values for one entry are separate records, joined by “and”; a condition that tells them apart may be missing. Equal values may be shown once. Inconclusive results are not listed. Activity calls are given as the source filed them. The calls were made as follows, unless noted: active = hit-call score of the fitted dose curve at least 0.9, where 1 is the maximum; inactive = score below 0.9.
# How the values were obtained:
# [1] = target: human Retinoic Acid Receptor beta (RARb), RARB (gene 5915) (UniProt P10826); assay: ATG_RARb_TRANS: Attagene TRANS-FACTORIAL HepG2 Assay for human Retinoic Acid Receptor beta (AID 2283004; active = hit-call score of the fitted dose curve at least 0.9, where 1 is the maximum)
# Procedure, shortened: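 Transient transfection of HepG2 with multiple reporter units → chemical dosing, 24 h → total RNA isolation → RT with oligo(dT) → reporter-specific PCR, 6-FAM primer extension, HpaI digest → capillary electrophoresis. Positive direction vs DMSO control.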
# [2] = target: Retinoic acid receptor alpha (Homo sapiens) (UniProt P10276); assay: ATG_RARa_TRANS: Attagene TRANS-FACTORIAL HepG2 Assay for human Retinoic Acid Receptor alpha (RARa) (AID 2283005; active = hit-call score of the fitted dose curve at least 0.9, where 1 is the maximum)
# Procedure, shortened: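 HepG2 cells transiently transfected with multiple reporter units expressing chimeric RARα-GAL4 fusion, with GAL4-UAS-driven reporters. After 24 h compound exposure, reporter mRNA induction quantified by RT-PCR and capillary electrophoresis with fluorescent labeling; gain-of-signal fitted relative to DMSO control.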
# [3] = tested on: Thyroperoxidase (TPO), gene 54314; assay: CCTE_Simmons_AUR_rTPO: CCTE's Amplex UltraRed Assay for Thyroperoxidase (TPO) Inhibition, Simmons Lab (AID 2283662; active = hit-call score of the fitted dose curve at least 0.9, where 1 is the maximum;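 also: potency for loss of signal meaning inhibition of peroxidase activity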)
# Procedure, shortened: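 Cell-free peroxidase activity assay using rat thyroid gland microsomes with excess H2O2 (300 uM) and 25 uM Amplex UltraRed. Compounds tested from 5 nM to 87.5 uM; fluorescence measured after 30 min at 37C, analysed relative to DMSO baseline.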
# [4] = read-out: Secreted IgG (sIgG), gene 3500; assay: BSK_BT_sIgG: BioMAP Diversity Plus: BT Assay for Secreted IgG (sIgG) Biomarker Activity (AID 2284226); details: primary human B cells with PBMC
# Procedure, shortened: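 Human B cell plus PBMC co-culture; secreted IgG measured by ELISA 24 h after chemical dosing. Response fitted in positive direction relative to DMSO baseline.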
# [5] = read-out: Tumor necrosis factor (Homo sapiens) (UniProt P01375); assay: BSK_BT_xTNFa: BioMAP Diversity Plus: BT Assay for Tumor necrosis factor alpha (TNF-alpha) Biomarker Activity (AID 2284230); details: primary human B cells with PBMC
# Procedure, shortened: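 Compounds were added to a B cell plus PBMC co-culture, and after 24 h secreted TNF-alpha was quantified with Luminex xMAP technology, with responses fitted upward from the DMSO control.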
# [6] = read-out: Vascular cell adhesion molecule 1 (VCAM1), VCAM1 (gene 7412); assay: BSK_MyoF_VCAM1: BioMAP Diversity Plus: MyoF Assay for Vascular cell adhesion molecule 1 (VCAM1) Biomarker Activity (AID 2284231); details: primary human lung fibroblasts
# Procedure, shortened: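 ELISA read-out of VCAM-1 on human lung fibroblasts 24 h after chemical treatment, with positive-direction curve fitting relative to DMSO controls. Parallel cultures were stained with sulforhodamine B for total protein to flag overt cytotoxicity.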
# [7] = read-out: Collagen I, COL1A1 (gene 1277); assay: BSK_MyoF_CollagenI: BioMAP Diversity Plus: MyoF Assay for Collagen I Biomarker Activity (AID 2284238); details: primary human lung fibroblasts
# Procedure, shortened: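 Lung fibroblasts (human primary) dosed, 24 h; Collagen I by ELISA; positive-direction fit vs DMSO control. Parallel SRB total-protein staining (0.1% SRB, 10% TCA fixation, 560 nm) flags overt cytotoxicity.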
# [8] = read-out: Actin alpha 1 (ACTA1), ACTA1 (gene 58); assay: BSK_MyoF_ACTA1: BioMAP Diversity Plus: MyoF Assay for Actin alpha 1 (ACTA1) Biomarker Activity (AID 2284244); details: primary human lung fibroblasts
# Procedure, shortened: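 Human lung fibroblast (MyoF system) cultures dosed with test chemical; alpha-SMA measured by ELISA 24 h after dosing, normalized to DMSO control. Cytotoxicity tracked in parallel cultures by SRB total-protein staining.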
# [9] = read-out: Interleukin 2 (IL2), IL2 (gene 3558); assay: BSK_BT_xIL2: BioMAP Diversity Plus: BT Assay for Interleukin 2 (IL2) Biomarker Activity (AID 2284245); details: primary human B cells with PBMC
# Procedure, shortened: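 Human B cell plus PBMC co-culture, 24 h after chemical dosing; secreted IL-2 quantified by Luminex xMAP multiplex, fitted for signal gain against DMSO baseline.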
# [10] = read-out: Basic fibroblast growth factor (bFGF), FGF2 (gene 2247); assay: BSK_MyoF_bFGF: BioMAP Diversity Plus: MyoF Assay for Basic fibroblast growth factor (bFGF) Biomarker Activity (AID 2284246); details: primary human lung fibroblasts
# Procedure, shortened: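 Human lung fibroblast cultures were dosed and measured 24 h later in 96-well format. bFGF biomarker levels quantified by ELISA, with activity fitted in the positive direction against DMSO.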
# [11] = read-out: Plasminogen activator inhibitor-1 (PAI1), SERPINE1 (gene 5054); assay: BSK_MyoF_PAI1: BioMAP Diversity Plus: MyoF Assay for Plasminogen activator inhibitor-1 (PAI1) Biomarker Activity (AID 2284256); details: primary human lung fibroblasts;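 as to outcome: PAI-1 protein level measured by ELISA in fibroblast cultures; PAI-1 read 24 h after compound addition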
# Procedure, shortened: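 Primary human lung fibroblasts are dosed and incubated 24 h. PAI-1 is then measured by ELISA, while parallel cultures undergo SRB staining for overt cytotoxicity. Increases over DMSO define activity.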
# [12] = read-out: Interleukin-8 (IL8), CXCL8 (gene 3576); assay: BSK_MyoF_IL8: BioMAP Diversity Plus: MyoF Assay for Interleukin-8 (IL8) Biomarker Activity (AID 2284261); details: primary human lung fibroblasts
# Procedure, shortened: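 IL-8 levels were measured by ELISA in human lung fibroblasts harvested 24 h after compound addition. Responses were analysed as gain of signal over the DMSO baseline.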
# [13] = read-out: Decorin, DCN (gene 1634); assay: BSK_MyoF_Decorin: BioMAP Diversity Plus: MyoF Assay for Decorin Biomarker Activity (AID 2284265); details: primary human lung fibroblasts
# Procedure, shortened: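 Compound is added to lung fibroblast cultures; cells incubate 24 h; decorin is then measured by ELISA; the response is analysed upward against DMSO controls.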
# [14] = BSK_MyoF_SRB: Viability Assessment in the BioMAP Diversity Plus: MyoF Assay (AID 2284267); details: primary human lung fibroblasts;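 also: total protein by SRB absorbance in parallel cultures as cytotoxicity measure; cells assessed 24 h after compound addition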
# Procedure, shortened: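 Human lung fibroblasts, 24 h after chemical dosing; total protein measured by 0.1% sulforhodamine B staining after 10% TCA fixation, read at 560 nm, fitted relative to DMSO baseline.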
# [15] = target: human Peripheral-type Benzodiazepine Receptor (PBR), TSPO (gene 706) (UniProt P30536); assay: NVS_MP_hPBR: NovaScreen (NVS) Membrane Protein Assay for human Peripheral-type Benzodiazepine Receptor (PBR) (AID 2283331; active = hit-call score of the fitted dose curve at least 0.9, where 1 is the maximum;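 also: hits reduce radioligand binding relative to DMSO baseline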)
# Procedure, shortened: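 Human colonic cell membranes were incubated with test chemical for 1 hour; radioligand binding was measured by filter-based scintillation counting. Primary screen ran in duplicate at 25 uM, with actives followed in concentration series; loss of signal versus DMSO baseline.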
# [16] = CEETOX_H295R_MTT_cell_viability: Viability Assessment in the CeeTox HT-H295R MTT Assay (AID 2283718)
# Procedure, shortened: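 H295R cells prestimulated 48 h with 10 uM forskolin, then exposed 48 h to test chemical (0.1% DMSO final). Viability by MTT (0.5 mg/ml, 4 h, 37 C), absorbance 570/650 nm; percent change versus DMSO, bidirectional fit.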
# [17] = target: Estrogen receptor (Homo sapiens) (UniProt P03372); assay: ATG_ERa_TRANS: Attagene TRANS-FACTORIAL HepG2 Assay for human Estrogen Receptor alpha (ERa) (AID 2282970; active = hit-call score of the fitted dose curve at least 0.9, where 1 is the maximum); details: HepG2 Attagene TRANS ERa GAL4 reporter, mRNA
# Procedure, shortened: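 Human liver HepG2, transient transfection of multiple GAL4-UAS reporter units; TRANS format (exogenous NR-Gal4 chimera). 24 h dosing. Readout: reporter mRNA, RT-PCR, 6-FAM primer extension, HpaI digest, capillary electrophoresis. Positive direction vs DMSO.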
# [18] = target: Androgen receptor (Homo sapiens) (UniProt P10275); assay: ATG_AR_TRANS: Attagene TRANS-FACTORIAL HepG2 Assay for human Androgen Receptor (AR) (AID 2282973; active = hit-call score of the fitted dose curve at least 0.9, where 1 is the maximum); details: HepG2 Attagene TRANS-FACTORIAL AR reporter transcription
# Procedure, shortened: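 Steps: transfect HepG2 with multiple GAL4-UAS reporter transcription units (TRANS format, exogenous NR-Gal4 protein); dose 24 h; isolate RNA, reverse-transcribe, PCR-amplify, FAM-label, HpaI-digest; resolve by capillary electrophoresis. Positive direction vs DMSO.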
# [19] = target: human Retinoic Acid Receptor gamma (RARg), RARG (gene 5916) (UniProt P13631); assay: ATG_RARg_TRANS: Attagene TRANS-FACTORIAL HepG2 Assay for human Retinoic Acid Receptor gamma (RARg) (AID 2283009; active = hit-call score of the fitted dose curve at least 0.9, where 1 is the maximum)
# Procedure, shortened: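 HepG2 transiently transfected with GAL4-UAS reporter units and chimeric NR-Gal4 constructs; 24 h compound exposure. Reporter mRNA quantified by RT-PCR, FAM labeling, HpaI digestion and capillary electrophoresis; gain-of-signal versus DMSO.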
# Tumor necrosis factor (Homo sapiens), sequence (P01375 whole entry, looked up): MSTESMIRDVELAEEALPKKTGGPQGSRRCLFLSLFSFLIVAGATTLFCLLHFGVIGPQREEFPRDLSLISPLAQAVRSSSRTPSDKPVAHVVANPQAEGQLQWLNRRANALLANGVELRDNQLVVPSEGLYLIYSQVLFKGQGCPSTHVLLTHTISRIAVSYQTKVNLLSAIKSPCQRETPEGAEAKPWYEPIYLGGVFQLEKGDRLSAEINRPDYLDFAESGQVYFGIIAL
# Estrogen receptor (Homo sapiens), sequence (P03372 whole entry, looked up, the tested form may be a part): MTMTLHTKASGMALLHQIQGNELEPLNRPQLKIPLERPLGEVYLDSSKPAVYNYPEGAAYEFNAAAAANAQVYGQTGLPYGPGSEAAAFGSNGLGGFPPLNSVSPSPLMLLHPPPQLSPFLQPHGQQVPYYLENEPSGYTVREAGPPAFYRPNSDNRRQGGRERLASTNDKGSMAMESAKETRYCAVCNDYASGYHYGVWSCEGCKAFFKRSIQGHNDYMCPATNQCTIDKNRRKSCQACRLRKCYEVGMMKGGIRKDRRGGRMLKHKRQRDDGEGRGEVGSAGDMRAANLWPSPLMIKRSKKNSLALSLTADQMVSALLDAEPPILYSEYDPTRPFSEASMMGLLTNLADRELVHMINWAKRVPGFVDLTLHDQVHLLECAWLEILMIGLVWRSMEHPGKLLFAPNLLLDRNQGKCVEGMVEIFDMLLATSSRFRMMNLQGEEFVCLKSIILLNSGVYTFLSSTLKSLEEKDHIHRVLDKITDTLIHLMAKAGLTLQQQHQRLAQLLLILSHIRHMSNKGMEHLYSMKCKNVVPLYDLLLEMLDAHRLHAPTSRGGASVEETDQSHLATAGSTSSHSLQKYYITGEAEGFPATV
# human Retinoic Acid Receptor gamma (RARg), RARG (gene 5916), sequence (P13631 whole entry, looked up, the tested form may be a part): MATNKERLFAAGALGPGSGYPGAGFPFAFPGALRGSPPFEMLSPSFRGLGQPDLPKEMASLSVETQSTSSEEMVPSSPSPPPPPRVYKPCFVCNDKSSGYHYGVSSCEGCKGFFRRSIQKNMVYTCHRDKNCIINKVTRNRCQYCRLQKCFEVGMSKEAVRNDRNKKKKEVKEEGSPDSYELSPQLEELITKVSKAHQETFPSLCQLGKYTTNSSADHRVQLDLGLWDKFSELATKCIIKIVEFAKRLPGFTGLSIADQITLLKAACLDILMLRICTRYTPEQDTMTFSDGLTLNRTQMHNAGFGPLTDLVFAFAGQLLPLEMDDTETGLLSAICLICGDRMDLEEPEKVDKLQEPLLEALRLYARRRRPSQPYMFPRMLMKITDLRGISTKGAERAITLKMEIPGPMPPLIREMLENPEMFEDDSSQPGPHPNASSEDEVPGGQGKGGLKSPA
# human Peripheral-type Benzodiazepine Receptor (PBR), TSPO (gene 706), sequence (P30536 whole entry, looked up): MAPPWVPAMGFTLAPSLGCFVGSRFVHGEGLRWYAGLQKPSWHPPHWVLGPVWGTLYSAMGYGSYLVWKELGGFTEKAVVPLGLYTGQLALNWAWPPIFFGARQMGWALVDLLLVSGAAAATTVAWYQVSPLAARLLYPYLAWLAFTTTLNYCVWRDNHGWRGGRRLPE
# human Retinoic Acid Receptor beta (RARb), RARB (gene 5915), sequence (P10826 whole entry, looked up): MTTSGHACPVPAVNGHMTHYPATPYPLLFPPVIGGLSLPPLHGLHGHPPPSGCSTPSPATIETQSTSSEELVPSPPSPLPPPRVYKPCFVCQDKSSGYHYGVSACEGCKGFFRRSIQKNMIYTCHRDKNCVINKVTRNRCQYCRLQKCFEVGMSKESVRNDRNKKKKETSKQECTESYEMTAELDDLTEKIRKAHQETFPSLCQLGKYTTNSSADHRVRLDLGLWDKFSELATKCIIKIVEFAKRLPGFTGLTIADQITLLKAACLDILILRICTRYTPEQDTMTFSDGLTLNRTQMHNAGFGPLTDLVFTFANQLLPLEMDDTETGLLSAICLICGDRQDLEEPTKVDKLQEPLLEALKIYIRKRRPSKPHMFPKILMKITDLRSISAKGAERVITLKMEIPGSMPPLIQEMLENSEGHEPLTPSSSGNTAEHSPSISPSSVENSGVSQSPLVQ
# Retinoic acid receptor alpha (Homo sapiens), sequence (P10276 whole entry, looked up, the tested form may be a part): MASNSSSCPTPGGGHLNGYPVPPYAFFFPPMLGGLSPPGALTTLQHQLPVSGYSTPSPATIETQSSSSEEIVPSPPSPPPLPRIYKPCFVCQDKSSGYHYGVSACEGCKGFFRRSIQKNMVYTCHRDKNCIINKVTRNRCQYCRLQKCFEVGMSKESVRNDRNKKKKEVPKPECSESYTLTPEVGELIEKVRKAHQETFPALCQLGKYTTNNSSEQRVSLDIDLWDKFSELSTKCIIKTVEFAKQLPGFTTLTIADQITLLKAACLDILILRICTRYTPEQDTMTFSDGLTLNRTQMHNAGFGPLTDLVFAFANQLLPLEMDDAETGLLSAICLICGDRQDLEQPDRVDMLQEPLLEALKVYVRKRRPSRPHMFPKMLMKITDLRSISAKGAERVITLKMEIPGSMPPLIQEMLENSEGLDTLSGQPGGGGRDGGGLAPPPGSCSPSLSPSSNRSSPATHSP
# Androgen receptor (Homo sapiens), sequence (P10275 whole entry, looked up, the tested form may be a part): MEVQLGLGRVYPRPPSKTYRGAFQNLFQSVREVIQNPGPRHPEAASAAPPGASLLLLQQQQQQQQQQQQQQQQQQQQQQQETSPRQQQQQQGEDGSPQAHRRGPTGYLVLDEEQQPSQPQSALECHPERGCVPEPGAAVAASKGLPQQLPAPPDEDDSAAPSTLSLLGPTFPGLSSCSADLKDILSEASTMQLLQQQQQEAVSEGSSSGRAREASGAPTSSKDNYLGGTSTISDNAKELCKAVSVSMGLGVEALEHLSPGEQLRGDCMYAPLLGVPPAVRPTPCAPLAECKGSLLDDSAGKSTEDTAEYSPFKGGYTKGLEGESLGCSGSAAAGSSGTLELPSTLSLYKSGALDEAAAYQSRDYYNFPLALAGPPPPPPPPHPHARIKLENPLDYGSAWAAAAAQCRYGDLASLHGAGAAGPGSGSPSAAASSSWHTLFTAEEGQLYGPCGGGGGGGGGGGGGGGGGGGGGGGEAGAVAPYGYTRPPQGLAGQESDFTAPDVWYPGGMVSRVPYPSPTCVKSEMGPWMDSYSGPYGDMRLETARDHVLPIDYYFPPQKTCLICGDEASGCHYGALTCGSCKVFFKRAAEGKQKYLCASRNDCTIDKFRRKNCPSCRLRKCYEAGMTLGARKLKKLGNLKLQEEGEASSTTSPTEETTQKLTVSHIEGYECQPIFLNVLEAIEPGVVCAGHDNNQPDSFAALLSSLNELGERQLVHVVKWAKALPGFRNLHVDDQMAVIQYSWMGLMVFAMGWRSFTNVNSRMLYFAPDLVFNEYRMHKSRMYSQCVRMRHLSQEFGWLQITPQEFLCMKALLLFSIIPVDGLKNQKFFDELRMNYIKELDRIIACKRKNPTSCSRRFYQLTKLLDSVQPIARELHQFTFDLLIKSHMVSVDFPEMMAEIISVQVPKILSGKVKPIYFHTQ
smiles,measurement,setting,value
CCC1CCC(=O)O1 (stereo not given),outcome,[1],inactive
same,outcome,[2],inactive
O=C(O)CCl,AC50,[3],18.1 µM (active)
O=C1C=CC(=O)C=C1,AC50,[4],10.9 µM (active) and 28 µM (active)
same,AC50,[5],24 µM (active) and 33.1 µM (active)
same,AC50,[6],34 µM (active) and 29.6 µM (active)
same,AC50,[7],31.8 µM (active) and 25.3 µM (active)
same,AC50,[8],30.9 µM (active) and 20 µM (active)
same,AC50,[9],26.3 µM (active) and 32 µM (active)
same,AC50,[10],34.7 µM (active) and 30.6 µM (active)
same,AC50,[11],36.9 µM (active) and 26.8 µM (active)
same,AC50,[12],9.01 µM (active) and 4.78 µM (active)
same,outcome,[13],inactive
same,AC50,[14],30.6 µM (active) and 29 µM (active)
COC(=O)COc1ccc(Cl)cc1Cl,AC50,[15],14.9 µM (active)
CC(=O)c1cc2c(cc1C)C(C)(C)C(C)CC2(C)C (stereo not given),outcome,[16],inactive
O=[N+]([O-])c1cc(C(F)(F)F)c(Cl)c([N+](=O)[O-])c1Cl,AC50,[17],14.6 µM (active)
O=C(O)c1cc[c]([Hg][Cl])cc1,outcome,[17],inactive
O=C1C(Cl)=C(Cl)C(=O)C(Cl)=C1Cl,outcome,[17],inactive
same,outcome,[18],inactive
same,outcome,[19],inactive
same,AC50,[15],34.4 µM (active)
same,AC50,[4],32.6 µM (active)
same,AC50,[5],20 µM (active)
same,AC50,[6],20.5 µM (active)
same,AC50,[7],16.6 µM (active)
same,AC50,[8],23.8 µM (active)
same,AC50,[9],29.3 µM (active)
same,AC50,[10],30.9 µM (active)
same,AC50,[11],29.9 µM (active)
same,AC50,[12],32 µM (active)
same,outcome,[13],inactive
same,AC50,[14],29.6 µM (active)
C=C(Cl)Cl,outcome,[17],inactive
same,outcome,[18],inactive
same,outcome,[1],inactive
same,outcome,[2],inactive
same,outcome,[19],inactive
C[N+](C)(C)CC(=O)O,outcome,[17],inactive
COCC(=O)N(c1c(C)cccc1C)N1CCOC1=O,outcome,[4],inactive
same,outcome,[5],inactive
same,outcome,[6],inactive
same,outcome,[7],inactive
same,outcome,[8],inactive
same,outcome,[9],inactive
same,outcome,[10],inactive
same,outcome,[11],inactive
same,outcome,[12],inactive
same,outcome,[13],inactive
same,outcome,[14],inactive
ClC1=C(Cl)[C@]2(Cl)[C@@H]3[C@@H](Cl)[C@H](Cl)C[C@@H]3[C@@]1(Cl)C2(Cl)Cl,outcome,[19],inactive
CC(C)CCCCCCCOP(=O)(Oc1ccccc1)Oc1ccccc1,AC50,[17],5.78 µM (active)
same,AC50,[15],6.03 µM (active)
same,AC50,[4],18.9 µM (active)
same,AC50,[5],31.3 µM (active)
same,AC50,[6],8.84 µM (active)
same,AC50,[7],8.57 µM (active)
same,AC50,[8],8.22 µM (active)
same,AC50,[9],26.4 µM (active)
same,AC50,[10],20 µM (active)
same,AC50,[11],12.8 µM (active)
same,AC50,[12],5.07 µM (active)
same,AC50,[13],8.75 µM (active)
same,AC50,[14],11.3 µM (active)
CCCCNP(N)(N)=S,outcome,[17],inactive
